Test results from PubChem BioAssay AID463173 (ICCB-Longwood Screening Facility, Harvard Medical School, 2010).
The campaign covered roughly 52,000 compounds. About 4,300 (8.3%) were called active. The sample holds actives, similar compounds and a random draw of the others, so the mix is not that of the screen. A number with no mark means an inactive call. No stated cut-off is given here; in the data, active means survival mostly below about 52% (no sharp cut-off); inactive means mostly above about 56%.

These compounds were tested on DeltatarO mutant (assay: growth inhibition of S. aureus wild type versus tarO mutant, primary screen, teichoic acid synthesis inhibitors, RN4220, OD600 (AID 463173)). Details: OD600, 18 h, hits give low values, screened at 18.75 µg/mL (by protocol).

For `CCc1ccccc1NC(c1nnc(-c2cccc(F)c2)o1)c1ccc(F)cc1Cl` (stereo not given), which survival is on record?
The survival was 96%.

`Cc1ccc2nc(-c3ccc(NC(=O)COc4c(C)ccc(C)c4C)cc3)sc2c1` was tested. Which survival did it give?
The survival was 38% (active).

Which survival does the source give for `Cn1c(=O)oc2cc(S(=O)(=O)N3CCC(C(=O)N4CCN(c5ccccc5F)CC4)CC3)ccc21` here?
Its survival is 80%.

With `O=c1c(=O)n(-c2cccc(Cl)c2)ccn1Cc1cccc(F)c1` as the compound, how does the survival read?
Its survival is 66%.

`CCOC(=O)c1c(C)[nH]c(CCC(=O)NCc2ccccc2C)c1C` was tested. Which survival did it give?
The survival was 80%.

Which survival does the source give for `CCN(C(=O)c1cc2c(=O)oc3ccc(C)cc3c2s1)c1cc(OC)ccc1OC` here?
Its survival is 78%.

`CCOCCCNC(=O)C1CCN(c2nn3cc(-c4ccc(F)cc4)nc3s2)CC1` was tested. Which survival did it give?
The survival was 86%.

With `Cc1ccc(C(=O)Nc2ccc(S(=O)(=O)N(Cc3ccccc3)c3ccccc3)cc2)cc1` as the compound, how does the survival read?
Its survival is 65%.

Which survival does the source give for `COc1ccc(CCC(=O)N2CCc3c([nH]c4ccccc34)C2c2ccc(F)cc2)cc1` (stereo not given) here?
The survival was 83%.

`O=C(NCCc1nc2ccccc2n1Cc1ccccc1)c1ccco1` was tested. Which survival did it give?
Its survival is 113%.

For `O=C(CSc1ncc(CO)n1Cc1ccccc1)Nc1nc2ccccc2s1`, which survival is on record?
Its survival is 122%.

How did the survival turn out when `CCc1ccc(CNC(=O)c2ccc(-c3nc(CSc4ccc(C)cc4)c(C)o3)cc2)cc1` was run?
Its survival is 67%.

Which survival does the source give for `COc1ccccc1C(=O)Nc1ccc2nc(N3CCC(C)CC3)cc(C)c2c1` here?
Its survival is 3% (active).

`Cc1ccc(C)c(-c2ccc(=O)n(C(C)C(=O)Nc3ccccc3C(F)(F)F)n2)c1` (stereo not given) was tested. Which survival did it give?
The survival was 41% (active).

Which survival does the source give for `COCCn1c(SCC(=O)c2c[nH]c3ccccc23)nc2cc(C(=O)NC(C)C)ccc2c1=O` here?
The survival was 55%.

Which survival does the source give for `COC(=O)c1ccc(NS(=O)(=O)c2ccc3[nH]c4c(c3c2)CCCC4)cc1` here?
The survival was 6% (active).

How did the survival turn out when `O=C(NCC(c1cccnc1)N1CCc2ccccc2C1)c1ccc(F)c(F)c1` (stereo not given) was run?
Its survival is 70%.

With `CCCn1cnc2cc(NC(=O)c3cc(OC)c(OC)c(OC)c3)ccc21` as the compound, how does the survival read?
The survival was 66%.

`Cc1ccc2oc(-c3ccc(C)c(NC(=O)/C=C/c4ccco4)c3)nc2c1` was tested. Which survival did it give?
Its survival is 58%.

Which survival does the source give for `c1ccc(CNc2nnnn2-c2ccccc2)cc1` here?
The survival was 93%.

How did the survival turn out when `O=C(COc1ccccc1Cl)Nc1ccc(Cl)c(-c2nc3ccccc3o2)c1` was run?
The survival was 51%.

How did the survival turn out when `Cc1ccc(CC(=O)Nc2c(C(=O)N3CCN(c4ccccc4F)CC3)oc3ccccc23)cc1` was run?
The survival was 74%.

`Cc1ccc(-c2nc3ccccc3[nH]2)cc1NC(=O)COc1ccccc1[N+](=O)[O-]` was tested. Which survival did it give?
The survival was 60%.

Which survival does the source give for `Cc1ccc(Nc2cc(C(=O)NCc3cccs3)c3ccccc3n2)c(C)c1` here?
The survival was 72%.

Which survival does the source give for `CCS(=O)(=O)N1CCCc2cc(C(=O)Nc3cc([N+](=O)[O-])ccc3C)ccc21` here?
Its survival is 42% (active).

Which survival does the source give for `COc1ccc(-c2nc3cc(NC(=O)COc4ccccc4C)ccc3o2)cc1` here?
The survival was 60%.

`CCOC(=O)c1ccc(NC(=O)c2ncn(-c3ccccc3)n2)cc1` was tested. Which survival did it give?
The survival was 99%.

Which survival does the source give for `CCC1CN(C(=O)N2CCC(C(=O)Nc3ccccc3F)CC2)c2ccccc2O1` (stereo not given) here?
The survival was 74%.

Which survival does the source give for `CCOC(=O)c1ccc(NC(=O)C2CCCN(c3ccc(Sc4ccc(C)cc4)nn3)C2)cc1` (stereo not given) here?
The survival was 43%.

How did the survival turn out when `COc1cc(O)ccc1-c1nc2ccc(Br)cn2c1Nc1ccccc1C` was run?
The survival was 46% (active).

`CCc1ccc(S(=O)(=O)c2cn(Cc3ccccc3F)c3cc(OC)c(OC)cc3c2=O)cc1` was tested. Which survival did it give?
Its survival is 70%.

With `Cc1oc(-c2cccc(Cl)c2)nc1Cn1c(SCc2ccc(F)cc2)nc2cccnc21` as the compound, how does the survival read?
Its survival is 85%.

How did the survival turn out when `COc1cccc(NC(=O)c2csc3c2CCCCC3)c1` was run?
Its survival is 37% (active).

For `Cc1ccc(OCCn2c(CNc3ccccc3C)nc3ccccc32)cc1`, which survival is on record?
The survival was 42% (active).

Which survival does the source give for `COc1cc(NC(=O)c2ccc3c(Cl)c4c(nc3c2)CCC4)cc(OC)c1OC` here?
The survival was 62%.

Which survival does the source give for `Clc1ccc(CNc2ncnc3onc(-c4ccc(Cl)cc4)c23)cc1` here?
Its survival is 133%.

How did the survival turn out when `COc1ccc(OC)c(NC(=O)c2cc(C3CC3)nc3c2c(C)nn3-c2ccc(C)cc2)c1` was run?
Its survival is 64%.

`Cc1ccc(CSc2ncc(Cl)c(C(=O)Oc3ccc(F)cc3)n2)cc1` was tested. Which survival did it give?
Its survival is 77%.

For `CCOC(=O)c1c(NC(=O)CSc2cn(CCNC(=O)c3ccccc3OC)c3ccccc23)sc2c1CCC2`, which survival is on record?
The survival was 141%.

For `CCOc1ccc(CNC(=O)c2ccc3c(c2)c(C)c(C)n3Cc2ccc(Cl)cc2)cc1`, which survival is on record?
The survival was 67%.

For `O=C(CC1(O)C(=O)N(Cc2ccccc2)c2ccc(Br)cc21)c1ccccc1` (stereo not given), which survival is on record?
Its survival is 99%.

Which survival does the source give for `COc1ccccc1OC(C)C(=O)N1CCC(c2nc3ccccc3s2)CC1` (stereo not given) here?
Its survival is 2% (active).

How did the survival turn out when `CC(C(=O)N1CCCC1)N1CCN(c2ccc(F)cc2)CC1` (stereo not given) was run?
Its survival is 87%.

Which survival does the source give for `Cc1cc(C)cc(N2C(=O)CS(=O)(=O)C23C(=O)N(Cc2ccccc2)c2ccccc23)c1` (stereo not given) here?
The survival was 82%.

How did the survival turn out when `CCc1c(C)nc2cc(-c3ccccc3)[nH]n2c1=O` was run?
The survival was 73%.

With `CCOC(=O)c1c(C)[nH]c(CCC(=O)NCc2ccc(F)cc2)c1C` as the compound, how does the survival read?
The survival was 89%.

How did the survival turn out when `CC(C)C(=O)N1CCC(CN=CC2=C(O)CC(C)(C)CC2=O)CC1` was run?
Its survival is 52% (active).

How did the survival turn out when `CCOc1ccc(-n2c(SCC(=O)NC3CCCCC3)nc3c([nH]c4ccccc43)c2=O)cc1` was run?
The survival was 92%.

`CCCCN(C)CCNC(=O)c1c2c(nc3ccccc13)C(=O)N(C1CCCCC1)C2` was tested. Which survival did it give?
Its survival is 102%.

`N#Cc1c(NC(=O)C2CC(=O)NN2Cc2ccccc2)sc2c1CCCC2` (stereo not given) was tested. Which survival did it give?
Its survival is 82%.

How did the survival turn out when `Fc1ccc(CNc2cc(-c3ccccc3)nc3nncn23)cc1` was run?
The survival was 17% (active).

Which survival does the source give for `CC(C)CC(=O)N1c2nc(C(C)C)nn2C2(CCCCC2)[C@@H]2CCCC[C@@H]21` here?
The survival was 79%.

With `COc1ccc(CC(=O)NCc2ccc3c(c2)CCN3C(=O)c2ccc(C)cc2)cc1OC` as the compound, how does the survival read?
Its survival is 99%.

Which survival does the source give for `CCCOC(=O)c1c(-c2ccccc2)c(-c2ccccc2)nn(C)c1=O` here?
The survival was 60%.

`COc1ccc2c(c1)c(CC(=O)Nc1cc(C)c(OC)c(C)c1)c(C)n2C(=O)c1ccc(Cl)cc1` was tested. Which survival did it give?
The survival was 71%.

For `CCN(CC)CCn1c(=N)n(CCOc2ccccc2Cl)c2ccccc21`, which survival is on record?
The survival was 59%.

For `COc1ccc(CNC(=O)CCS(=O)(=O)c2cc(Br)cc3c2N(C(C)=O)C(C)C3)cc1` (stereo not given), which survival is on record?
Its survival is 92%.

`Cc1ccc(OCC(=O)OC2=C(C(=O)c3ccccc3)N(C)S(=O)(=O)c3ccccc32)cc1` was tested. Which survival did it give?
Its survival is 82%.

`CCCCN(C)CC(O)Cn1cc(/C=C/C(=O)c2ccc(OC)c(OC)c2)c2ccccc21` (stereo not given) was tested. Which survival did it give?
Its survival is 67%.

How did the survival turn out when `COc1ccc(-c2nc3ccc(NS(C)(=O)=O)cc3o2)cc1` was run?
Its survival is 77%.

With `CCN(CC)S(=O)(=O)c1ccc2c(c1)N(CC(=O)Nc1cccc(C(C)=O)c1)C(=O)CO2` as the compound, how does the survival read?
Its survival is 84%.

How did the survival turn out when `CCCOc1ccc(OC(=O)c2c(-c3ccccc3Cl)noc2C)cc1` was run?
The survival was 84%.

With `O=C(Nc1ccc(Br)cc1)c1cccc(C(=O)Nc2ccc(Br)cc2)c1` as the compound, how does the survival read?
The survival was 72%.

`O=C(Nc1cccnc1)c1cc(-c2cccc(Cl)c2)on1` was tested. Which survival did it give?
Its survival is 115%.

`Cc1cccc(C(=O)NCC(c2ccc3c(c2)OCO3)N2CCOCC2)c1` (stereo not given) was tested. Which survival did it give?
Its survival is 73%.

How did the survival turn out when `Oc1ccc(NCc2ccc(OCc3ccccc3Cl)cc2)cc1` was run?
Its survival is 35% (active).

For `CCCCCN1C(C(=O)c2ccccc2)=C(NC(=O)c2ccc(OC)cc2)c2ccccc2S1(=O)=O`, which survival is on record?
The survival was 57%.

For `Cc1cccc(OCc2nnc(SCC(N)=O)o2)c1`, which survival is on record?
The survival was 91%.

How did the survival turn out when `Cc1cccc(-c2nc(Cn3c(=O)cc(-c4ccccc4)c4c(C)nn(C)c43)c(C)o2)c1` was run?
The survival was -5% (active).

For `COCCNC(=O)c1ccc(-n2c(-c3ccccc3)cc3c2CCCCC3)cc1`, which survival is on record?
The survival was 110%.

With `Cc1ccc(-n2ncc3c(=O)n(Cc4cccc(C(F)(F)F)c4)cnc32)cc1C` as the compound, how does the survival read?
The survival was 93%.

`Cc1cccc(C(=O)Nc2nc3c(s2)CCCC3)c1` was tested. Which survival did it give?
Its survival is 67%.

`COc1cccc(C(=O)NC(=O)Nc2ccc(-n3nc(C(F)(F)F)cc3C(F)(F)F)cc2)c1` was tested. Which survival did it give?
The survival was 81%.

`CCOC(=O)C1CCCN(C(=O)Cn2ncc3c([nH]c4ccc(C)cc43)c2=O)C1` (stereo not given) was tested. Which survival did it give?
Its survival is 81%.

For `COc1ccc(-c2nc3ccc(NS(=O)(=O)c4ccc(C)cc4)cc3o2)cc1`, which survival is on record?
The survival was 45%.

With `CCC(C)NC(=O)CSc1nc2cc3c(cc2c(=O)n1CCCCCC(=O)NCc1ccc(OC)cc1)OCO3` (stereo not given) as the compound, how does the survival read?
Its survival is 76%.

With `CN(C(=S)SCC1=CCS(=O)(=O)C1)C1CCS(=O)(=O)C1` (stereo not given) as the compound, how does the survival read?
Its survival is 94%.

Which survival does the source give for `Cc1cccc(OCC(=O)OC2CCN(C)CC2)c1` here?
Its survival is 100%.

Which survival does the source give for `CCC1Oc2ccc(C)cc2N(CC(=O)NCc2ccc(F)cc2)C1=O` (stereo not given) here?
Its survival is 70%.

How did the survival turn out when `O=C(O)CCNC(=O)c1ccc(Br)o1` was run?
Its survival is 72%.

`CC(=O)c1ccc(NC(=O)Cn2ncc3c(C)n(Cc4ccc(F)cc4)c(C)c3c2=O)cc1` was tested. Which survival did it give?
The survival was 60% (active).

For `CN1CCSc2ccc(C(=O)NCc3ccccc3)cc21`, which survival is on record?
The survival was 67%.

`Clc1cccc(CNNc2nc(N3CCCCC3)nc(N3CCCCC3)n2)c1` was tested. Which survival did it give?
The survival was 98%.

`Cn1nccc1C(=O)NCc1ccc2c(c1)CCN2C(=O)c1ccccc1` was tested. Which survival did it give?
Its survival is 90%.

How did the survival turn out when `Cc1nc2nc(NC(=O)c3cccc(Cl)c3)[nH]n2c(=O)c1Cc1ccccc1` was run?
The survival was 111%.

Which survival does the source give for `Cc1ccc(NC(=O)CCNS(=O)(=O)c2cccc3nonc23)cc1Cl` here?
Its survival is 39% (active).

For `CCCC1=Nc2cc(C(=O)NC3CCCC3)ccc2Sc2ccc(C)cc21`, which survival is on record?
The survival was 46% (active).

How did the survival turn out when `CCOc1ccccc1NC(=O)C1CCN(S(=O)(=O)c2cccc3nonc23)CC1` was run?
Its survival is 74%.

For `Cc1ccccc1CN1CCc2nc(N3CCN(c4ccccn4)CC3)ncc2C1`, which survival is on record?
The survival was 94%.

With `O=C(Cn1cc(SCc2ccccc2Cl)c2ccccc21)N1CCCCCC1` as the compound, how does the survival read?
The survival was 74%.
